“And” between values parts separate entries of the source, which are not always exact repeats. Equal values may be shown once. For some assays here: Measured potencies and affinities stand elsewhere. The source made the active and inactive calls. Unless noted, no rule for the calls is given here.
Tests used:
[1] = stimulators of insulin release from INS-1E, primary screen, cell-based, 5 mM glucose, NPC library (AID 1117329;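 active = compound raises insulin release from rat beta cells at 5 mM glucose, no numeric limit stated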); settings: rat INS-1E insulin secretion, at 10 µM, stronger effect = higher value
[2] = growth inhibition of GSK3B-pretreated HCT116 cells – cell-based, CellTiter-Glo, 0.2 to 20 µM (AID 1117336;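 active = compounds lowering colon cancer cell viability after pretreatment blocking the GSK3B kinase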); settings: HCT116 viability after GSK3B inhibitor, at 20 µM, stronger effect = higher value
[3] = inhibition of endothelial tube formation, primary screen, imaging, VEGF stimulated, CD31 staining, tube area, NPC library (AID 1117340;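 active = compound that reduces growth-factor-driven endothelial tube area in a mixed cell culture, no cutoff stated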); settings: VEGF-stimulated ADSC/ECFC co-culture, at 10 µM, stronger effect = higher value
[4] = glucagon-like peptide 1 release enhancers, primary assay, NCI-H716 cell line, NPC library (AID 1117341;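 active = compound raises GLP1 secretion from the human gut endocrine cells, with no numeric limit stated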); settings: NCI-H716 cells, at 10 µM, stronger effect = higher value
[5] = HCT116 colon cancer cell growth inhibition, primary screen, CellTiter-Glo luminescence, NPC library (AID 1117342;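 active = compounds that lower survival of HCT116 colon cancer cells in the luminescence readout, no numeric limit stated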); settings: at 20 µM (top of the series)
[6] = CellTiter-Glo luminescent readout of SW480 viability loss, NPC library primary (AID 1117343;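 active = compounds that lower viability of the colon cancer cells in the luminescence readout, with no numeric limit stated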); settings: CellTiter-Glo luminescence; at 20 µM (top of the series)
[7] = decreased DLD-1 cellular survival, CellTiter-Glo luminescent readout, NPC compound collection, primary HTS (AID 1117346;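 active = compounds that lower survival of DLD-1 colon cancer cells in the luminescence readout, no cutoff given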); settings: DLD-1 viability, CellTiter-Glo luminescence; at 20 µM (top of the series)
[8] = biological target: 6-phosphogluconate dehydrogenase, decarboxylating (Homo sapiens) (UniProt P52209); test: 6PGD enzyme inhibitors, primary screen, biochemical, human, recombinant enzyme, NADPH absorbance (AID 1159550;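 active = at least 20% inhibition of 6-phosphogluconate dehydrogenase activity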); settings: recombinant 6PGD, NADPH absorbance 341 nm; at 10 µM; stronger effect = higher value
[9] = test system: Aerobactin synthetase IucA (Klebsiella pneumoniae); test: IucA aerobactin synthetase inhibitors, biochemical, Tocris library, absorbance (AID 1345561); settings: purified IucA enzyme assay, absorbance (OD) read-out; stronger effect = lower value;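 tested at 8 µM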;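 also: 100% = enzyme without compound and 0% = no enzyme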
[10] = biological target: Calcium-dependent protein kinase 1 (Plasmodium falciparum (isolate 3D7)) (UniProt P62344); test: PfCDPK1 kinase inhibitors, biochemical, TCAMS library (AID 1159585; cut-off not given, nearly all actives have IC50 up to about 0.98 µM;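 also: inhibitors leave more ATP so luminescence rises with inhibition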); settings: recombinant PfCDPK1, Kinase-Glo ATP depletion luminescence
[11] = biological target: Plasmodium falciparum protein kinase 6 (PK6, PF3D7_1337100) (UniProt Q8IDW1); test: PfPK6 kinase inhibitors, biochemical, TCAMS library (AID 1159586); settings: recombinant PfPK6, Kinase-Glo ATP depletion luminescence
[12] = biological target: Protein kinase 7 (PK7), Plasmodium falciparum 3D7 (PF3D7_0213400) (UniProt Q7YTF7); test: inhibition of Plasmodium PK7 catalytic activity – biochemical, TCAMS antimalarial set, Kinase-Glo luminescence (AID 1159587); settings: recombinant PfPK7, Kinase-Glo ATP depletion luminescence
[13] = biological target: Calcium-dependent protein kinase 4 (Plasmodium falciparum (isolate 3D7)) (UniProt Q8IBS5); test: PfCDPK4 kinase inhibitors, biochemical, TCAMS library (AID 1159588; cut-off not given, nearly all actives have IC50 up to about 0.91 µM); settings: recombinant PfCDPK4, Kinase-Glo ATP depletion luminescence
[14] = differential killing of epithelial or mesenchymal cells, primary screen, imaging, PC-3E GFP, TEM4-18 mCherry, co-culture (AID 1345086;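 active = compounds killing one labelled cell type while sparing the other, by normalised counts and ratio limits, not self-fluorescent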;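 as to all read-outs here: cells exposed to compound for 72 h before imaging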;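 as to red/green cell ratio (normalised): normalised mesenchymal count divided by normalised epithelial count so high means epithelial killing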); settings: imaging cell counts, at 1 µM; for red/green cell ratio (normalised): actives lie on both sides, counts scaled to control wells, 1 = unselective
[15] = modulation of C. elegans fzo-1 (AID 1259413);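 also: fzo-1 mutant C. elegans worms in liquid wells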; settings: C. elegans fzo-1 modulator screen, mean read-out; stronger effect = higher value
[16] = measured here: epithelial PC-3E GFP cell survival
[17] = measured here: mesenchymal TEM4-18 mCherry cell survival

Sequence of Calcium-dependent protein kinase 4 (Plasmodium falciparum (isolate 3D7)) (Q8IBS5 whole entry, looked up): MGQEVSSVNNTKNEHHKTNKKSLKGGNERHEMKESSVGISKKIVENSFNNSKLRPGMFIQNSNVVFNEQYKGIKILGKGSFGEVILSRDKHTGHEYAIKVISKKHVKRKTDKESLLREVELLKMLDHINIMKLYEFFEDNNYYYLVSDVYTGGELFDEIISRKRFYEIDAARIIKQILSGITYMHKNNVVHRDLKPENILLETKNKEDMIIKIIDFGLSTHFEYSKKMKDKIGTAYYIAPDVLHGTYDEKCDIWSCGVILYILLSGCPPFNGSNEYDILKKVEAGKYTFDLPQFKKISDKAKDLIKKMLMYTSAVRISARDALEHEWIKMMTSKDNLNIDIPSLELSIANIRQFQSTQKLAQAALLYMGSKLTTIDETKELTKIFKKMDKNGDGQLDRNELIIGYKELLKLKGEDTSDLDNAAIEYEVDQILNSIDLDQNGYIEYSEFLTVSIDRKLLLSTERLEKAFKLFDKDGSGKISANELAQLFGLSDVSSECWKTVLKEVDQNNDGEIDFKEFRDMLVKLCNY
Sequence of Plasmodium falciparum protein kinase 6 (PK6, PF3D7_1337100) (Q8IDW1 1-305): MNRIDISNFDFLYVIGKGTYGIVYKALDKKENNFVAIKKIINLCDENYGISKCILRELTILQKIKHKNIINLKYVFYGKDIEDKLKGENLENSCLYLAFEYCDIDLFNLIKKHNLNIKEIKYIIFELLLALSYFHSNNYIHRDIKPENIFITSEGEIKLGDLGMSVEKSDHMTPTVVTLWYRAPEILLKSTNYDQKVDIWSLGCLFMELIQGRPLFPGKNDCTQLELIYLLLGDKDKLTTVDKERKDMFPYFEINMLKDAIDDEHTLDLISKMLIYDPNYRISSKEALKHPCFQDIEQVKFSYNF
Sequence of Calcium-dependent protein kinase 1 (Plasmodium falciparum (isolate 3D7)) (P62344 whole entry, looked up): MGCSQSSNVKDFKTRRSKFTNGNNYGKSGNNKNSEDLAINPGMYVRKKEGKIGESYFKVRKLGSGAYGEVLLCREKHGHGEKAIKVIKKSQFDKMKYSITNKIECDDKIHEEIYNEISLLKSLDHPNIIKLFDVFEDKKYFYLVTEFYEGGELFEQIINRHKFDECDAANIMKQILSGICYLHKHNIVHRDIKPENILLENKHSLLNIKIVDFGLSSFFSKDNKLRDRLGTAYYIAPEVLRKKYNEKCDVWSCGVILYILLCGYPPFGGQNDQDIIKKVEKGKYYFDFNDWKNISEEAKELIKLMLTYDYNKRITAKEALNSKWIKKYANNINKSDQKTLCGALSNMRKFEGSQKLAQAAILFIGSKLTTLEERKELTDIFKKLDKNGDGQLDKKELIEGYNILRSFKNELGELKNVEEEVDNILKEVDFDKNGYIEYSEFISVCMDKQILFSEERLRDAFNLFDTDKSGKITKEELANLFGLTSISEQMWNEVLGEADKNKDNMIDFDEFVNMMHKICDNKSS
Sequence of 6-phosphogluconate dehydrogenase, decarboxylating (Homo sapiens) (P52209 whole entry, looked up): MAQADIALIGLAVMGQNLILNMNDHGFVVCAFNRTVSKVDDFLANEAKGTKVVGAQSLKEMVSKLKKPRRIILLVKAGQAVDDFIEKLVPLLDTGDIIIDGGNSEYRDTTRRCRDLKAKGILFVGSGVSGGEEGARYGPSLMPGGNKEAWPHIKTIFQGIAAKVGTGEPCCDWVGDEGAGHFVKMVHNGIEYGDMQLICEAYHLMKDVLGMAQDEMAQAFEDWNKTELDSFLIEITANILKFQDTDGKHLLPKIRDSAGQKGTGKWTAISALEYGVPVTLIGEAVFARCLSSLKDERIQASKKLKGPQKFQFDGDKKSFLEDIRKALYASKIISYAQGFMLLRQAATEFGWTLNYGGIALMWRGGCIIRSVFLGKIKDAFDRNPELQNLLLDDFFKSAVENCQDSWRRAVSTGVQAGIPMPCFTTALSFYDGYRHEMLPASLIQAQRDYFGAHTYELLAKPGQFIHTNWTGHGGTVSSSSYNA
Sequence of Protein kinase 7 (PK7), Plasmodium falciparum 3D7 (PF3D7_0213400) (Q7YTF7 1-343): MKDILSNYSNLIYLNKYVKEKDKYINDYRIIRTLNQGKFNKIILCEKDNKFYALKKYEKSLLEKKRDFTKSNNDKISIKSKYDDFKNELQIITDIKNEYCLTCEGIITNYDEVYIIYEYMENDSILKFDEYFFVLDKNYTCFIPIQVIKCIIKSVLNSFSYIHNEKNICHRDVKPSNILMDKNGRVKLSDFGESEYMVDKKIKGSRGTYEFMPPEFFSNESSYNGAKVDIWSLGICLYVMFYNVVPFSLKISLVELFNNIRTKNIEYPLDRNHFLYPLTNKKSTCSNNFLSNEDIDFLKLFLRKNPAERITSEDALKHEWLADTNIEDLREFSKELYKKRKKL

Structure (SMILES) | insulin secretion stimulation [1] | viability decrease [2] | tube area decrease [3] | GLP1 secretion stimulation [4] | inhibition of viability [5] | viability decrease (inhibition) [6] | viability decrease (inhibition) [7] | inhibition [8] | remaining activity [9] | outcome [10] | outcome [11] | outcome [12] | outcome [13] | red/green cell ratio (normalised) [14] | normalised cell number [14, 16] | normalised cell number [14, 17] | mean signal [15]
C=C[C@@]1(C)CC(=O)[C@]2(O)[C@@]3(C)[C@@H](O)CCC(C)(C)[C@@H]3[C@H](O)[C@H](OC(C)=O)[C@@]2(C)O1 | 3.6% (inactive) | -20.2% (inactive) | -41% (inactive) | 5% (inactive) | 17.1% (inactive) | 56.2% (active) | -16.6% (inactive) | 14.7% (inactive) | 113% (inactive) | – | – | – | – | – | – | – | –
CCOc1ccc2nc3cc(N)ccc3c(N)c2c1 | 3.5% (inactive) | 81.2% (active) | 73.3% (active) | 8.6% (inactive) | 70.6% (active) | 121% (active) | 47.2% (inactive) | – | – | inactive | inactive | inactive | inactive | 1.04 (inactive) | 0.62 | 0.65 | –
Nc1c2c(nc3c1CCC3)CCCC2 | 21.2% (active) | -1.35% (inactive) | 20.5% (inactive) | 4.4% (inactive) | 1% (inactive) | 4.4% (inactive) | -5.95% (inactive) | – | – | – | – | – | – | – | – | – | 275 (inactive)
O=C1c2cccc3c2[C@H](CCC3)CN1[C@@H]1CN2CCC1CC2 | 2.7% (inactive) | 19.7% (inactive) | -6.9% (inactive) | -4.5% (inactive) | 42% (inactive) | 31% (inactive) | 29.6% (inactive) | – | – | – | – | – | – | – | – | – | 244 (inactive)
COc1cc(C(=O)NC2CCCNC2)cc(OC)c1OC (stereo not given) | 1.6% (inactive) | -5.2% (inactive) | 0.1% (inactive) | 3.3% (inactive) | 0.8% (inactive) | 37.5% (inactive) | 15.8% (inactive) | – | – | – | – | – | – | – | – | – | 236 (inactive)
CN1CCN(c2c(F)cc3c(=O)c(C(=O)O)cn4c3c2SCC4)CC1 | 0.05% (inactive) | 19.8% (inactive) | -3.6% (inactive) | 1.6% (inactive) | 7.2% (inactive) | -18.1% (inactive) | 0.6% (inactive) | – | – | – | – | – | – | 1.06 (inactive) and 1.18 (inactive) | 1.01 and 0.81 | 1.07 and 0.95 | 251 (inactive)
CCN1CCN(c2cc3c(cc2F)c(=O)c(C(=O)O)cn3C2CC2)CC1 | -0.15% (inactive) | 38% (inactive) | 8.4% (inactive) | 0.4% (inactive) | 36.2% (inactive) | 11.7% (inactive) | -6.2% (inactive) | – | – | – | – | – | – | 1.09 (inactive) | 1.12 | 1.23 | 280 (inactive)
CC(C(=O)O)c1ccc(CC2CCCC2=O)cc1 (stereo not given) | -1.3% (inactive) | 9.37% (inactive) | -7.8% (inactive) | 0.4% (inactive) | 10.8% (inactive) | 37.6% (inactive) | 5.13% (inactive) | – | – | – | – | – | – | – | – | – | 276 (inactive)
O=c1c(-c2ccccc2)c1-c1ccccc1 | 0.3% (inactive) | 41.9% (inactive) | 103% (active) | -2.9% (inactive) | 64.4% (active) | 106% (active) | 64.3% (active) | – | – | – | – | – | – | – | – | – | 254 (inactive)
COc1cc(C)nc(-n2nc(C)cc2OC)n1 | 2.5% (inactive) | -5% (inactive) | 24.2% (inactive) | -5.7% (inactive) | -10.1% (inactive) | 1.8% (inactive) | -17.2% (inactive) | – | – | – | – | – | – | – | – | – | 243 (inactive)
CO[C@H]1C=CO[C@@]2(C)Oc3c(C)c(O)c4c(O)c(c(/C=N/N5CCN(C)CC5)c(O)c4c3C2=O)NC(=O)/C(C)=C\C=C[C@H](C)[C@H](O)[C@@H](C)[C@@H](O)[C@@H](C)[C@H](OC(C)=O)[C@@H]1C | 1.4% (inactive) | 67.8% (active) | 48.6% (active) | -1.8% (inactive) | 67.5% (active) | 87.1% (active) | 65.6% (active) | – | – | – | – | – | – | – | – | – | 243 (inactive)
CCc1c(C)[nH]c2c1C(=O)C(CN1CCOCC1)CC2 (stereo not given) | 1.8% (inactive) | 2.2% (inactive) | -10.5% (inactive) | 5.2% (inactive) | -24.1% (inactive) | -3.8% (inactive) | -11% (inactive) | – | – | – | – | – | – | 1.03 (inactive) | 0.94 | 0.96 | 257 (inactive)
CCCc1c(OCCCCc2nn[nH]n2)ccc(C(C)=O)c1O | -0.7% (inactive) | 49.9% (inactive) | 15.6% (inactive) | 6.3% (inactive) | 54.3% (active) | 29.7% (inactive) | 27.7% (inactive) | – | – | – | – | – | – | – | – | – | 231 (inactive)
CC(C)(C)C(O)/C=C/c1ccc2c(c1)OCO2 (stereo not given) | -1.1% (inactive) | -4.45% (inactive) | -6.4% (inactive) | 1.9% (inactive) | 11.7% (inactive) | -0.9% (inactive) | -1.3% (inactive) | – | – | – | – | – | – | – | – | – | 280 (inactive)
CCN1CC(CCN2CCOCC2)C(c2ccccc2)(c2ccccc2)C1=O (stereo not given) | 0.3% (inactive) | 11.2% (inactive) | -7% (inactive) | 3.1% (inactive) | 17% (inactive) | 13.5% (inactive) | 4.2% (inactive) | – | – | – | – | – | – | – | – | – | 250 (inactive)
COc1cc(C)c(Cc2cnc(N)nc2N)cc1OC | 1.7% (inactive) | -7.75% (inactive) | 11.1% (inactive) | 0.8% (inactive) | 6.8% (inactive) | 11.5% (inactive) | -5.75% (inactive) | – | – | – | – | – | – | – | – | – | 249 (inactive)
CC(Oc1c(Cl)cccc1Cl)C1=NCCN1 (stereo not given) | 2.3% (inactive) | -16.2% (inactive) | -28.5% (inactive) | -2.9% (inactive) | 31.3% (inactive) | 12.5% (inactive) | 61.6% (active) | – | – | – | – | – | – | 1.37 (inactive) | 0.85 | 1.17 | 295 (inactive)
